Assay outcomes deposited in PubChem by several laboratories.
HSV replic up: increases HSV replication in cells | AID 1956 | maximum fold increase | hit rate 0.005% among 220,000 | HSV replication augmentation in cells, fold increase; in the data active means maximum fold increase above about 1.5; inconclusive means no clear call, values can overlap the other calls; tested in PC3 cells
INS promoter inh: TRM-6 insulin promoter activity inhibition; TRM-6 cells (human fetal islet line), insulin promoter-eGFP reporter, imaging; reporter expression induced with tamoxifen; inhibition, % at 2 µM; hit rate 0.9% among 130,000; AID 1273;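 active means inhibition above the mean plus 3 SD, with well images judged a real hit on visual review, cut at about 60% in these data, passing the limit was not always enough; inconclusive means inhibition over the cutoff but images rejected on review; inactive means inhibition not above the cutoff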
ROMK mod: modulators of human ROMK potassium channel; P48048; Tet-inducible ROMK, thallium flux fluorescence; actives lie on both sides; B-score at 10 µM; hit rate 2% among 130,000; AID 1918;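 active means signal ratio slope over the read window, or its plate-corrected B-score, at least 3 SD from the plate mean, either direction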;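 further: B-score of the F/F0 ratio slope over 7 to 12 s after thallium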
Target sequence (P48048 whole entry, looked up): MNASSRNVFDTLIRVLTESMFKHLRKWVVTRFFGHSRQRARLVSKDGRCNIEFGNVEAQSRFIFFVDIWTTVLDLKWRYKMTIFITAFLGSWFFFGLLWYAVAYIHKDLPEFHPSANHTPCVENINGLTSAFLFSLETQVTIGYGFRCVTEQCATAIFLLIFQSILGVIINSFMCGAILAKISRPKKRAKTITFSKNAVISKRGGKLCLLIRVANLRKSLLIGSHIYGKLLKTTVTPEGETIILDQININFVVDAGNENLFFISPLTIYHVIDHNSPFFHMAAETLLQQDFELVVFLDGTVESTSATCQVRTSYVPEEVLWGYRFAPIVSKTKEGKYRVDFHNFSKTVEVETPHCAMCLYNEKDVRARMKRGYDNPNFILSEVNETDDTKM
TbHK1 inh: T. brucei hexokinase 1 inhibition; inhibition, % at 10 µM; recombinant TbHK1, G6PDH-coupled NADH A340; hit rate 0.11% among 220,000;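 active means inhibition of 50% or more in the single-dose primary screen; inactive means inhibition below 50%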
Ins promoter up: MIN6 insulin promoter up-regulation | AID 1625 | hit rate 0.3% among 190,000 | z-score at 5 µM | MIN6 insulin promoter-GFP reporter, high-content imaging; stronger effect = higher value;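 active means z-score above 3 at 5 µM with at least 500 cells counted in the well; inconclusive means wells under 500 cells, flagged as cytotoxic or low count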
ROMK hit retest: human ROMK channel modulation, retest confirmation. shares compounds with ROMK mod. ROMK thallium flux, fluorescence ratio; stronger effect = lower value. normalized thallium flux (F/F0 slope) at 10 µM. hit rate 54% among 3,000. AID 1917;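 active means Flux at 10 µM at least 3 SD below or above vehicle control mean in one or both replicates; inconclusive means no clear call, values can overlap the other calls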
Active calls of the source: *; i = inactive; ? = inconclusive; . = no result given. The entries come from a sample that favours hits as a whole.

SMILES	HSV replic up	INS promoter inh	ROMK mod	TbHK1 inh	Ins promoter up	ROMK hit retest
Nc1nc(NCCOCCO)nc(NCC2CCCO2)c1[N+](=O)[O-] (stereo not given)	i	.	.	-65	-0.59	.
Cc1nc2ccc(NC(=O)c3ccc(S(=O)(=O)N4CCOCC4)cc3)cc2s1	.	7	3.2*	-1	2.2	0.077
Cc1ccc(S(=O)(=O)NC(CC(=O)NCc2ccco2)c2ccco2)cc1 (stereo not given)	i	-29	2.8*	0	-0.05	?
CCCc1ccc(Oc2cn[nH]c2-c2ccc(O)c(C)c2O)cc1	i	-16	-4*	10	0.65	0.058*
COc1ccc(NC(C#N)c2ccccc2OCc2ccccc2)cc1 (stereo not given)	i	.	.	-6	0.47	.
CC1CCCC(C(=O)O)N1C(=O)CCS (stereo not given)	i	18	2.2*	-2	-1.1	?
Cc1c(C(=O)O)cccc1-c1ccc(/C=N/Nc2ccc(Br)cc2)o1	i	32	1.7*	3	0.33	0.1*
Cc1cccc2cc(CN(CC3CCCO3)C(c3nnnn3Cc3ccco3)C(C)C)c(=O)[nH]c12 (stereo not given)	.	-15	-3*	-10	-0.29	0.071
CC1CCN(C(=O)c2ccc(S(=O)(=O)N(C)C)cc2)C(C)C1 (stereo not given)	i	27	3*	-4	.	0.077
Clc1ccc(C2=C3CCCCn4c(-c5ccccc5)c[n+](c43)C2)cc1	i	-8	.	-20	.	0.064*
Cn1/c(=N/N=C/c2ccccn2)sc2ccccc21	i	.	-0.7	-31	0.42	.
COc1cnc(-c2ccccn2)nc1Sc1ccc(C)cc1	i	-15	-4.4*	0	-1.9	?
Cc1ccc(-n2nc(C)c(=O)c(-c3ccccc3)c2NC(=O)c2cccs2)cc1	i	.	-0.079	-13	-0.89	.
COc1ccc(C(=O)Nc2ncc3c(n2)CC(c2ccco2)CC3=O)cc1 (stereo not given)	i	.	-6.5*	5	-0.5	0.073
Cc1ccc(Cn2c(=N)n(CC(=O)c3ccccc3)c3ccccc32)cc1	i	.	-5.2*	21	-6.3	0.052*
CCOC(=O)COn1c(=O)c(-c2cccs2)[n+]([O-])c2ccccc21	i	49	-4.2*	-2	0.01	0.059*
Cc1ccc(OCC(O)CN2CCN(CC(O)COC(C)C)CC2)c(C(C)(C)C)c1 (stereo not given)	i	-200	-3.7*	-6	0.1	0.062*
CCCC/C=C/C(NC(=O)c1ccc(C(=O)OC)cc1)c1ccccc1 (stereo not given)	i	.	.	.	.	.
Oc1c(Br)cc(Cl)cc1C=Nc1ccccc1Br	i	-21	3.5*	34	0.64	?
CC(C)OC(=O)CSc1nnc(CNc2nc(-c3ccccc3)cs2)n1C	i	-36	-2.7*	1	-0.87	0.062*
COc1cccc(C(=O)c2sc(NC(C)C)nc2N)c1	i	-4	-1.6	-20	?	.
COc1ccc(Cc2nn3c(-c4cc(OC)c(OC)c(OC)c4)nnc3s2)cc1	i	56	-2.6*	-6	0.29	?
CCn1nnc(NC(=O)C(c2ccccc2)c2ccccc2)n1	i	.	-7.3*	-1	-0.05	0.077
CCCCN1C2=C(C(=O)CCC2)C(c2ccc(Cl)c(Cl)c2)C2=C1c1ccccc1C2=O (stereo not given)	i	17	.	-6	-0.04	.
O=C(NC1CCCCCCC1)C1c2ccccc2C(=O)N1Cc1ccco1 (stereo not given)	i	3	.	-3	0.07	?
SMILES	HSV replic up	INS promoter inh	ROMK mod	TbHK1 inh	Ins promoter up	ROMK hit retest
COc1ccc2c(c1)c(C(O)CN1CCC(Cc3ccccc3)CC1)c(C)n2C (stereo not given)	.	2	.	7	-1.7	0.058*
O=CNC(Cc1ccccc1)C(=O)O (stereo not given)	i	7	2.2*	-4	-0.42	0.075
C/C(=N/N=C1/NC(=O)CC(C(=O)Nc2ccccc2)S1)c1cccs1 (stereo not given)	i	-3	0.93	5	0.04	.
Cc1ccc(-c2csc(NC(=O)C[n+]3cc(-c4ccccc4)n4c3CCC4)n2)cc1	i	.	-6.1*	8	-0.64	0.06*
O=C(O)CN1C(=O)/C(=C\c2cn(CC(=O)N3CCOCC3)c3ccccc23)SC1=S	.	-5	.	-10	-0.49	.
O=C1CCN(S(=O)(=O)c2cccs2)c2ccc(C(F)(F)F)cc2N1	i	.	0.24	-5	0.38	.
COc1ccc(N=C2O/C(=C/c3sc(=S)n(CC4CCCO4)c3O)N=C2C#N)cc1 (stereo not given)	i	.	.	-36	0.45	0.055*
N#CC1=C(N)Oc2c(ccc3cccnc23)C1c1cccnc1 (stereo not given)	.	-52	3.6*	2	0.59	?
Brc1ccc([C@H]2CN3CCSC3=N2)cc1	i	.	.	.	.	.
O=C(NCC1CCCO1)C(c1ccc(F)cc1)N(CC1CCCO1)C(=O)c1ccc(-c2ccccc2)[nH]1 (stereo not given)	i	.	-3.2*	-13	0.32	0.059*
CCOCCOC(=O)c1[nH]c2c(c1C)C(=O)CC(c1cccs1)C2 (stereo not given)	i	.	5.7*	-4	.	0.076
CCC1SC2=NC(C)=C(C(=O)OCCOC)C(/C=C/c3ccccc3OC)N2C1=O (stereo not given)	i	29	.	-17	0.58	0.059*
c1ccc(-c2nnc(-c3ccccc3)c(-c3c[nH]c4ccccc34)n2)cc1	i	23	.	-5	-0.38	.
COC(=O)c1cccc(C(=O)Nc2cnc3ccccc3c2)n1	i	45	.	-10	0.08	0.05*
OC(COCc1cccs1)CN1CCN(c2cccc(Cl)c2)CC1 (stereo not given)	i	-16	-2.6*	15	?	0.054*
S=C(Nc1ccc(N2CCOCC2)cc1)Nc1ccc2snnc2c1	i	.	-0.1	-9	-0.23	.
Cc1ccc(NC(C#N)c2ccccc2OCc2ccccc2)cc1 (stereo not given)	.	.	.	-4	0.05	0.095
CNC(=O)c1[nH]cnc1C(=O)Nc1ccc(OC)cc1	i	.	3.4*	-16	-0.26	0.087
CC(=O)Nc1cccc(C(=O)/C=C/c2ccc(/C=C/C(=O)c3cccc(NC(C)=O)c3)cc2)c1	i	.	.	-48	-0.27	.
Cn1ccnc1SCC(=O)Nc1cc(S(=O)(=O)N2CCOCC2)ccc1Cl	i	-46	-0.36	8	0.19	.
COc1ccc(C2OC(=O)CC2C(=O)NCc2ccccc2Cl)cc1OC (stereo not given)	i	8	-10*	-2	1.1	0.078
CCOc1ccc2nc(C)cc(C(=O)O)c2c1	i	.	1.9*	-7	0.07	0.087
CCOC(=O)N1CCN(CC(=O)Nc2ccc([N+](=O)[O-])cc2C(=O)Nc2ccccc2F)CC1	i	30	.	26	-0.08	.
CCCC(=O)Nc1nc(C)c(-c2csc(Nc3ccccc3C)n2)s1	i	.	-15*	-13	-1.5	?
CN(C)CC/C=C1/c2ccccc2Sc2ccc(Cl)cc21	i	.	.	5	-0.12	.
